Bioassay records from PubChem BioAssay.
DT40 TDP1 CPT = growth inhibition of DT40 Tdp1-/-;hTDP1 cells with camptothecin (screen for TDP1 inhibitors). actives 12% (n = 420,000). AID 686979. Potency, µM (top dose mostly 46.2 µM), inactives show at the top dose activity change, negative = growth inhibition, actives largely listed as inhibitors. chicken DT40 Tdp1-/-;hTDP1 cells + 20 nM CPT, ATP luminescence, 48 h; further: potency means the concentration at half of the fitted maximal effect; on the % scale 0 is the no-effect control and ±100 the full control effect; nearly all actives have a fitted effect of over 55% in size
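Cell growth measured by CellTiter-Glo luminescence after a minimum 48 h, 37 C compound exposure with 20 nM CPT in Tdp1-knockout DT40 cells stably expressing hTDP1, seeded 400/well; qHTS titration format.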
TDP1 cell noCPT = qHTS for Inhibitors of human tyrosyl-DNA phosphodiesterase 1 (TDP1): qHTS in cells in absence of CPT; DT40 Tdp1-/- hTDP1 cells, no CPT, ATP luminescence, 48 h; Potency, µM (series often up to 46.2 µM), without a hit: at the top dose activity change, negative = growth inhibition, usual class: inhibitors; actives 15% (n = 420,000); AID 686978, 2013; further: potency means the concentration at half of the fitted maximal effect; on the % scale 0 is the no-effect control and ±100 the full control effect; nearly all actives have a fitted effect of over 55% in size
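Compound effects on proliferation are scored in DT40 Tdp1-/-;hTDP1 cells in the absence of CPT. ATP levels (CellTiter-Glo luminescence) are recorded after a ≥48 hr, 37 °C incubation.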
IL-1B inflam inh = blocks inflammasome-driven IL-1 beta release; AID 743279; activity change, % at 57.5 µM; THP-1 LPS/ATP IL-1B secretion, AlphaLISA, 16 h; active compounds read low; actives 4.7% (n = 360,000); in the data active means activity change below about -50%; inconclusive means mostly about -30% to -49%; further: on the % scale 0 is the no-effect control and ±100 the full control effect
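Secreted IL-1B measured by AlphaLISA bead assay after 16 h compound exposure of THP-1 cells; compounds (final up to 57.5 uM) added 1 h before LPS (250 ng/mL) and ATP (1.25 mM) stimulation; lower signal means less secretion.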
S-ASM inh = human S-ASM enzyme inhibition | P17405 | placental ASM, HMU-PC fluorogenic substrate, 60 min | Potency, µM (highest dose often 57.5 µM), without a hit: at the top dose activity change, negative = inhibition, usual class: inhibitors | actives 0.006% (n = 340,000); further: potency means the concentration at half of the fitted maximal effect
Target sequence (P17405 47-631 limits assumed): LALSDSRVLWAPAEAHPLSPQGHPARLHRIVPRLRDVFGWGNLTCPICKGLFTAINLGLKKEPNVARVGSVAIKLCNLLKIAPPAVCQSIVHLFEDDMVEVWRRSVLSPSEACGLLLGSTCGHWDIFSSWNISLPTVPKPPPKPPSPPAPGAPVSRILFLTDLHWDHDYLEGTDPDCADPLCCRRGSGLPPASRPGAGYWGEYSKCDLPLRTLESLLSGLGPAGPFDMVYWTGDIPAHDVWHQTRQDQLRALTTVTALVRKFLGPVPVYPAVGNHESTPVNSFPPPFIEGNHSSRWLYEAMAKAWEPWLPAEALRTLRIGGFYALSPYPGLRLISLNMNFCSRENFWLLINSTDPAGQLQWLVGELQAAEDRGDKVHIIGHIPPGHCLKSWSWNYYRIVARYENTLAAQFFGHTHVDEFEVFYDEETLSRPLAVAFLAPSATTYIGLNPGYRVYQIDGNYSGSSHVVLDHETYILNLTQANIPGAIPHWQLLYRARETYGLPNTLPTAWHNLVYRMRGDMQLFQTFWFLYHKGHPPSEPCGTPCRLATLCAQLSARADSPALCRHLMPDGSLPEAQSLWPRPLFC
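qHTS format. ASM enzyme prepared from human placenta hydrolyses the fluorogenic substrate HMU-PC0 (9 uM final) over 60 min at 37 °C after a 10 min compound preincubation.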
HepG2 viability = counter-screen for TGF-b inhibitors: cytotoxicity in HepG2 cells. HepG2 CAGA-GFP viability, ATP luminescence, 18 h. actives 0.76% (n = 410,000). Potency, µM (doses to about 46.1 µM), inactives show at the top dose activity change, negative = cytotoxicity, hits mostly cytotoxic. AID 588856; further: potency means the concentration at half of the fitted maximal effect
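HepG2 CAGA-GFP cells (1000/well, DMEM with 1% FBS) received compound, then TGF-beta at 500 pg/mL final, and were incubated 18 hours at 37 degrees C. Viability was read by CellTiter-Glo luminescence. Media-only wells were set as complete cell-killing and DMSO as no toxicity.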
TGFb inhibitor = TGF-b pathway inhibition | HepG2 CAGA-GFP TGF-b/SMAD3 reporter, GFP fluorescence, 18 h; TGF-beta stimulated, 500 pg/mL final | actives 1.2% (n = 410,000) | Potency, µM (top dose mostly 46.1 µM), for inactives: at the top dose activity, negative = inhibition, hits mostly inhibitors | AID 588855; further: potency means the concentration at half of the fitted maximal effect; on the % scale 0 is the no-effect control and ±100 the full control effect; nearly all actives have a fitted effect of over 65% in size
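HEPG2 CAGA-GFP cells (1000/well, DMEM with 1% FBS) were pre-incubated 2 h at 37 degrees C, given compound by pin tool, then stimulated with TGF-beta at 500 pg/mL final for 18 h before per-cell GFP fluorescence imaging.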
The depositor's hits bear a star; ? = inconclusive; . = no result given. Sampled rows, rich in hits. Any-hit rate of the full collection: about 19%. Unless noted, the call rests on the fitted dose curve; in most records, active means well fitted curve in the direction sought with a large enough effect; inconclusive means small, poorly fitted or top-dose-only effect, or another doubt; inactive means no such curve, though single readings can be large; an effect the other way counts as inactive or inconclusive.

SMILES	DT40 TDP1 CPT	TDP1 cell noCPT	IL-1B inflam inh	S-ASM inh	HepG2 viability	TGFb inhibitor
CCOc1ccc(C(O)(CCC(C)C)C(CN2CCOCC2)c2ccccc2)cc1 (stereo not given)	?	21µM*	-60*	1%	-31%	?
Cc1nnc(SCC(=O)N2CCCC2)n1-c1ccc(F)cc1	9%	-5%	0	2%	4.5µM*	0%
COc1ccc(NCc2ccc([N+](=O)[O-])s2)cc1	?	21µM*	-71*	-3%	-23%	0%
O=C(N/N=C/C(Br)=C\c1ccccc1)c1cccs1	15µM*	13µM*	.	-8%	-13%	?
CN(C)C1=NC[C@H](Cc2ccccc2)N1CCCCc1ccccc1	?	21µM*	?	1%	-23%	2%
CN(CCO)C(=O)c1cn(C2CCN(Cc3ccc(C(F)(F)F)cc3)CC2)nn1	-14%	-14%	.	.	.	.
CC1(C)Cc2nc3sc4c(NCCO)ncnc4c3cc2CS1	?	21µM*	-3	2%	-60%	?
CCOc1ccc(NC(=O)CC2C(=O)N(c3ccc(OC)cc3)C(=O)N2CCc2cccs2)cc1 (stereo not given)	-22%	?	0	-13%	-19%	4%
COc1cc2c(=O)n(CCCN3CCOCC3)c(=S)[nH]c2c(OC)c1OC	5.8µM*	23µM*	38	2%	-19%	-5%
O=C(CN1CCCC1c1cccs1)Nc1cc(S(=O)(=O)N2CCCC2)ccc1Cl (stereo not given)	?	?	9	0%	6%	-3%
Cc1nc(CNS(=O)(=O)c2ccc3c(c2)CCCC3)cs1	16µM*	?	17	0%	-11%	0%
Cc1ccc2[nH]c(C(F)(F)F)cc(=O)c2c1	?	12µM*	.	3%	-10%	-20%
C[C@H](CO)N1C[C@H](C)[C@H](CN(C)C(=O)c2ccccn2)Oc2cc(C#Cc3ccc(F)cc3)ccc2S1(=O)=O	21µM*	18µM*	0	.	-32%	?
CCc1ccc(-n2c(=O)c3c4c(sc3n(CC(=O)N3CCC(C)CC3)c2=O)CCC4)cc1	3%	-5%	.	.	1%	0%
COc1cc(CNC(C)(C)CO)cc(Br)c1OCc1ccc(Cl)cc1Cl	?	?	?	-14%	-106%	?
Cn1nc(-c2ccccc2F)c2cc(C(=O)Nc3ccc4c(c3)OCCO4)sc21	?	21µM*	-65*	-29%	-6%	-10%
Cc1onc(-c2c(F)cccc2Cl)c1C(=O)N(Cc1ccccc1)C(C)C	?	9.2µM*	12	-2%	-12%	0%
Cc1ccc(S(=O)(=O)N(C)C)cc1NC(=O)CN1C(=O)NC2(CCc3ccccc32)C1=O (stereo not given)	1%	7%	-2	.	0%	-2%
O=C(NCCNCCO)C1(C(F)(F)F)C/C(=C\CCO)CCCO1 (stereo not given)	7%	2%	21	3%	-3%	-10%
O=C(COC(=O)c1cc[n+]([O-])cc1)Nc1cccc(Br)c1	-11%	-6%	7	6%	6%	-3%
O=C(N[C@@H](Cc1ccccc1)C(=O)N1CCC2(CC1)NCCc1[nH]cnc12)c1cccc(Br)c1	10µM*	6.5µM*	?	-1%	-50%	?
C[C@H]1CN([C@@H](C)CO)S(=O)(=O)c2ccc(-c3ccccc3)cc2O[C@H]1CN(C)C(=O)C1CCC1	?	15µM*	19	.	-12%	0%
CCN1C(=O)c2cccc3c(S(=O)(=O)N(C(=O)c4cccnc4)c4ccc(OC)cc4)ccc1c23	?	12µM*	39	259%	-31%	?
CC(=O)NCCc1nc2ccccc2n1CCOc1ccccc1	-1%	2%	-2	3%	1%	8%
O=C(Nc1ccccc1)c1c(F)c(F)c(F)c(F)c1F	-3%	-7%	-4	0%	-1%	-1%
Nc1nc(-c2ccc(-c3ccccc3)cc2)cs1	-21%	-17%	23	4%	-19%	0%
COc1ccc(C(O)(CCC(C)C)C(CN2CCOCC2)c2ccc(Cl)cc2)cc1 (stereo not given)	?	15µM*	-81*	-3%	-49%	?
COCCNC(=S)NN=C1CCCCC1	5.2µM*	5.2µM*	26	-4%	-63%	-35%
CCOc1ccc(OCC)c(NS(=O)(=O)c2cc(-c3cnc(C)o3)ccc2OC)c1	-16%	-9%	.	.	-18%	-3%
Cc1cc(C)c(C)c(S(=O)(=O)N2CCC(C(=O)Nc3ccncc3)CC2)c1C	?	8.2µM*	-8	-1%	-18%	6%
